Tat export inh = E. coli Tat transport inhibition; inhibition, % at 10 µM; E. coli MC4100 TorA-mCherry Tat export, fluorescence; 0.036% of 340,000 active;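 active means mean replicate inhibition at least 50% and at least half of replicates individually reaching 50%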;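 further: exported cargo escapes ClpAP degradation while cytoplasmic cargo is degraded and loses fluorescence; 0% = median of neutral control wells and 100% = median of NaSCN control wells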
E coli growth-1 = E. coli growth inhibition | OD600 absorbance (concentration not given with the values) | 0.21% of 330,000 active | Escherichia coli growth, OD600, 23 h; hits give low values | AID 1053175;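 active means OD600 absorbance below the run mean of sample wells minus 3.6 SD, in any replicate, cut at about 0.56 in these data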
E coli growth-2 = bacterial growth inhibition, counter-screen for AddAB inhibitors; E. coli V3065 growth, OD600 absorbance, 18 h; inhibition, % at 11.9 µM; 0.27% of 330,000 active;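 active means inhibition above the campaign's mean inhibition across all tested compounds plus 3 SD, cut at about 9.9% in these data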;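 further: uninfected addAB+ strain grown without phage in ampicillin broth; 0% = DMSO wells and 100% = ciprofloxacin 0.95 µg/ml wells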
phage Ecoli inh = E. coli growth loss with phage present. AID 651602. inhibition, % at 11.9 µM. growth absorbance. 0.26% of 360,000 active; in the data active means inhibition above about 11%
AddAB inh = less growth of phage-infected E. coli with AddAB; E. coli expressing H. pylori AddAB, absorbance growth; inhibition, % at 11.9 µM; 0.29% of 330,000 active; in the data active means inhibition above about 12%;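 further: 0% = vehicle wells of infected cells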
The depositor's hits bear a star; . = no result given. Compounds with a hit are over-represented: about 0.51% of the library has one in this group of screens.

SMILES	Tat export inh	E coli growth-1	E coli growth-2	phage Ecoli inh	AddAB inh
OCCNc1nc(Nc2ccc(Br)cc2)nc2ccccc12	.	0.4*	-1	4	-2
CN1CC2C3C(=O)N(Cc4ccccc4)C(=O)C3[C@](Cc3ccccc3)(C1=O)N2C(=O)c1ccccc1 (some centres not stated)	.	0.67	.	.	.
CC(C(=O)NC1C(=O)N2C(C(=O)O)=C(CSc3nnnn3C)CSC12)n1cc(Cl)cn1 (configuration not stated)	-3	0.5*	1	5	-1
O=C1Nc2ccc(Br)cc2C12NNc1ccccc1O2 (configuration not stated)	-4	0.43*	6	6	10
O=C1Nc2ccc(Br)cc2C1(O)c1ccccc1 (configuration not stated)	0	0.68	-1	3	2
O=c1c2ccccc2oc2ccccc12	.	.	.	3	.
CC1c2cccc(O)c2C(O)=C2C(=O)C3(O)C(O)=C(C(N)=O)C(=O)C(N(C)C)C3C(O)C21 (configuration not stated)	.	0.067*	.	.	.
CNCC(Cc1ccccc1)NCC(CC1CCCCC1)NCCCc1ccccc1 (configuration not stated)	.	0.47*	.	.	.
C#CCOCCOCCOCCNc1nc(N2CCN(C(=O)C(CCCCN)n3cc(C(N)CC(C)C)nn3)CC2)nc(N2CCN(C(=O)C(C(C)CC)n3cc(C(N)CC(C)C)nn3)CC2)n1 (configuration not stated)	.	0.67	.	.	.
CC(=O)c1cccc(N(CC(=O)NCCc2ccccc2)C(=O)c2csnn2)c1	-6	0.53*	0	0	4
CC(C)(Cc1ccccc1)[N+]([O-])=Cc1ccc(C(F)(F)F)cc1	.	0.68	.	.	.
COC(=O)c1ccc(CSc2nnnn2C)o1	0	0.73	-3	1	2
CC1COC(=O)C(Cc2ccc(F)cc2)CCC=CCC(CC(=O)NCCO)C(=O)N1 (configuration not stated)	.	0.72	.	.	.
Cc1cccc(N2C(=O)CSC2=NNC(=O)c2ccc(Br)cc2)c1C	.	0.6	.	.	.
CC(C)CC(CO)Nc1nc(N(C)c2cccc(Cl)c2)c2ncn(C(C)C)c2n1 (configuration not stated)	.	0.66	.	.	.
CCOc1ccc(Nc2c3ccccc3nc3ccccc23)cc1	-8	0.52*	10	5	9
O=C(Nc1ccccc1)C1=CC(C2CC2)CC(OCCCCO)O1 (configuration not stated)	.	0.72	.	.	.
S=C(Nc1ccc(Cl)c(Cl)c1)NC1CCN(Cc2ccccc2)CC1	-6	0.58	11*	8	11
CCCCCCn1cc(C(=O)OCC)c(=O)c2cc(F)c(F)cc21	5	0.7	1	2	3
O=C(CCN1CCOCC1)NNC(=S)NC(=O)c1ccccc1	-15	0.53*	0	-4	4
CC=CC=CC(=O)Nc1cccc(C2=NOC3(C2)CC(C(N)=O)N(C(=O)CCCCC)C3)c1 (configuration not stated)	.	0.69	.	.	.
CC1(C)OC2C(CO)OC(n3cc(Br)c(=O)[nH]c3=O)C2O1 (configuration not stated)	.	0.72	.	.	.
Cc1nonc1C(=O)NN=Cc1ccc([N+](=O)[O-])o1	.	0.5*	.	.	.
FC(F)(F)c1cccc(Sc2nc(-c3ccccc3)nnc2C(F)(F)F)c1	0	0.71	1	2	4
CCCCn1c(CNC(=O)CC)nc2ccccc21	-9	0.72	-2	2	1
SMILES	Tat export inh	E coli growth-1	E coli growth-2	phage Ecoli inh	AddAB inh
CN(C)c1ccc(O)c2c1CC1CC3C(N(C)C)C(=O)C(C(N)=O)=C(O)[C@]3(O)C(=O)C1=C2O (some centres not stated)	.	0.071*	.	.	.
CN1CCN(C2=Cc3cc(Cl)ccc3Sc3cc(F)ccc32)CC1	-2	0.36*	-2	3	1
CC1CN(C(C)CO)C(=O)c2cccc(NC(=O)Cc3ccccc3)c2OC1CN(C)Cc1ccc(C(=O)O)cc1 (configuration not stated)	.	0.71	.	.	.
Nc1nc(Cl)nc2c1ncn2[C@@H]1O[C@H](CO)[C@@H](O)[C@H]1O	5	.	0	5	-2
CCOC(=O)c1sc(NC(=O)Nc2ccccc2)cc1C	-11	0.53*	6	11	9
Cn1nnnc1SCC1=C(C(=O)O)N2C(=O)C(NC(=O)Cn3nc(C(F)F)cc3C3CC3)C2SC1 (configuration not stated)	-2	0.49*	2	9	0
CCc1ccc(Nc2n[n+](-c3ccccc3)c(-c3c(Cl)cccc3Cl)s2)cc1	13	0.47*	8	4	8
CCOc1ccc2[nH]c3c(NCCN(C)C)ncnc3c2c1	8	0.68	-1	1	0
O=C1C(=Cc2cccnc2)Sc2ccccc21	.	0.65	.	.	.
O=C(NCc1cccnc1)Nc1ccc(Cl)c(Cl)c1	-5	0.59	2	1	4
CCn1cc(C(=O)O)c(=O)c2cnc(N3CCN(C(=S)NC(=O)c4ccc(Cl)cc4)CC3)nc21	.	0.43*	4	.	4
COc1ccc(C2CC(=O)C=C(c3cc(F)ccc3F)C2)cc1OC (configuration not stated)	.	0.69	.	.	.
Cc1ccc(Nc2nc(NCc3ccco3)c3ccccc3n2)cc1	-64	0.41*	4	4	0
CCCC(CN1CCCC1CN1C(N)=NCC1Cc1ccccc1)N1CC(Cc2ccccc2)N(CCc2ccc(Cl)c(Cl)c2)C1=N (configuration not stated)	.	0.061*	.	.	.
CC(C)c1ccc2c(c1)CCC1C(C)(CN)CCCC21C (configuration not stated)	-8	0.48*	-1	9	4
S=C(NCc1ccc(Cl)cc1)Nc1ccncc1	8	0.52*	-1	1	-1
COc1nccnc1NS(=O)(=O)c1ccc(N=Cc2c(C)[nH]n(-c3ccccc3)c2=O)cc1	1	0.61	4	5	6
CC[C@@H](C(=O)[C@@H](C)[C@@H](O)[C@H](C)[C@@H]1O[C@@H]([C@@H](CC)C(=O)O)CC[C@@H]1C)[C@H]1O[C@]2(C=C[C@@H](O)[C@]3(CC[C@@](C)([C@H]4CC[C@](O)(CC)[C@H](C)O4)O3)O2)[C@H](C)C[C@@H]1C	9	.	.	12*	.
CCCCCCCCCCCCCCCC[n+]1ccccc1	48	0.057*	.	1	.
CCn1cc(C(=O)O)c(=O)c2cnc(N3CCN(C(=S)NC(=O)c4ccc(Br)cc4)CC3)nc21	.	0.46*	1	.	3
Cc1ccc(NC(=O)Nc2ccccc2)cc1[N+](=O)[O-]	2	0.54	5	9	6
Nc1ncn(C2CC(O)C(CO)O2)c(=O)n1 (configuration not stated)	.	0.65	.	.	.
c1cncc(CNc2ccc3c(c2)OCO3)c1	-12	0.69	0	0	3
c1ccc(CNc2nc(N3CCN(Cc4ccccc4)CC3)nc3ccccc23)cc1	.	0.48*	1	3	2
O=[N+]([O-])c1ccc(-c2cccnc2)cc1	-8	0.53*	.	4	.

Source: PubChem BioAssay
